Tau fibril FP – blocks human tau fibril formation measured by polarization | P10636 | K18 P301L tau heparin fibrillization, Alexa594 FP, 6 h | Potency, µM (top dose mostly 57.7 µM), for the others: top-dose activity, negative = inhibition, most hits filed as inhibitors | 280,000 tested, 0.39% active | AID 1468; note: nearly all actives have a fitted effect of over 55% in size
Target sequence (P10636 561-689 P618L limits assumed): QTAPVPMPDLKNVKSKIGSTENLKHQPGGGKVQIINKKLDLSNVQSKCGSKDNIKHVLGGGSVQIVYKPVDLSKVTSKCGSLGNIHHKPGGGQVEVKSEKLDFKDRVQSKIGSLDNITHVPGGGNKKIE
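Steps: dispense K18 P301L tau (15 uM plus 0.24 uM Alexa 594 tracer, final) in pH 7 sodium acetate; add compound; add heparin (20 uM final); incubate 6 hr, 37 C; add ThT (30 uM final); after 1 hr ambient, read FP.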
RORgamma inh – inhibitors of mouse ROR gamma transcriptional activity | Potency, µM (titrated, usually from 53.6 µM), for the others: at the top dose activity change, negative = inhibition, most hits filed as inhibitors | 310,000 tested, 5.4% active | P51450 | Drosophila S2 Gal4-RORgamma UAS-luciferase reporter, 20 h | AID 2551; note: nearly all actives have a fitted effect of over 60% in size
Target sequence (P51450 whole entry, looked up, the tested form may be a part): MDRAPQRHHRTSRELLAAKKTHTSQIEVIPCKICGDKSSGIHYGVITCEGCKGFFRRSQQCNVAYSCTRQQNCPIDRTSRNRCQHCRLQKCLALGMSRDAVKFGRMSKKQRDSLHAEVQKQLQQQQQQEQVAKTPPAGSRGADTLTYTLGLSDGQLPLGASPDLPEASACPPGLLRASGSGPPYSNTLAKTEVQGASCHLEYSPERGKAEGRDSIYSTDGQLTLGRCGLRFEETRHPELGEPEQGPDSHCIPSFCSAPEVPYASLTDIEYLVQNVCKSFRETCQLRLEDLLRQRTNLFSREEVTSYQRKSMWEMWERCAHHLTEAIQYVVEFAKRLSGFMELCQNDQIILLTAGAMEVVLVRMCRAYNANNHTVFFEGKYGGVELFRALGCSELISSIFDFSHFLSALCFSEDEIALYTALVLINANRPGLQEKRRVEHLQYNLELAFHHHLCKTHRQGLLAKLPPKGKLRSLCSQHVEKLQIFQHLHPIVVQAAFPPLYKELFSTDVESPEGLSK
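Luciferase reporter read in Schneider cells carrying Gal4-RORγ (mouse) and UAS-Photinus luciferase; cells given compound 1 h before 700 uM copper sulfate induction, then incubated 20 h at ambient temperature.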
Tau fluor cs – counter-screen for tau fibril formation inhibitors. 280,000 tested, 0.93% active. AID 1463. tau K18 P301L Alexa594 fluorescence, heparin fibrillization. Potency, µM (doses to about 57.7 µM), for inactives: at the highest dose activity change, negative = decrease; note: nearly all actives have a fitted effect of over 55% in size
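Human tau K18 P301L (15 uM unlabeled, 0.24 uM Alexa 594-labeled) in 100 mM sodium acetate pH 7 with 20 uM heparin, 6 hr at 37 C. ThT 30 uM added, 1 hr ambient; Alexa 594 FP and total fluorescence read at 555/632 nm.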
Gal4-VP16 FLuc – inhibits Gal4-VP16 luciferase reporter, ROR gamma counter-screen | AID 2546 | 310,000 tested, 3.5% active | Potency, µM (titrated, usually from 53.6 µM), for the others: at the highest dose activity, negative = inhibition, actives largely listed as inhibitors | Drosophila S2 Gal4-VP16 UAS-luciferase, luminescence, 20 h;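 note: Gal4-VP16 expression switched on by copper sulfate through the metallothionein promoter; nearly all actives have a fitted effect of over 50% in size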
Tau fibril ThT – tau fibrillization inhibition (ThT binding) | P10636 | recombinant tau K18 P301L (four-repeat tau fragment), heparin-induced fibrillization, ThT fluorescence | Potency, µM (top dose mostly 57.4 µM), inactives show at the top dose activity, negative = inhibition, usual class: inhibitors | 270,000 tested, 2.1% active | AID 1460; note: nearly all actives have a fitted effect of over 55% in size
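Heparin-induced (20 uM) aggregation of recombinant human K18 P301L tau, 15 uM unlabeled with 0.24 uM labeled, pH 7 acetate buffer, 6 hr at 37 C with compound. Fibrils quantified by 30 uM ThT fluorescence after 1 hr ambient incubation.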
An asterisk follows results filed as active; ? = inconclusive; · = not tested or not shown; [ ] = remark or other dose. Only some compounds are listed: those with a hit (about 7.3% of all), similar ones and a draw of the others. Calls come from the whole dose curve; as a rule, active = well fitted curve in the direction sought with a large enough effect; inconclusive = small, poorly fitted or top-dose-only effect, or another doubt; inactive = no such curve, though single readings can be large; an effect the other way counts as inactive or inconclusive. % is set by controls: 0 for no effect and ±100 for the full control effect; potency is the fitted concentration of half-maximal effect.

SMILES	Tau fibril FP	RORgamma inh	Tau fluor cs	Gal4-VP16 FLuc	Tau fibril ThT
Cc1ccc(/C=N/Nc2nncc(-c3ccccc3)n2)o1	-3%	8.9µM*	-14%	13µM*	?
COc1cccc(-n2c(C)c3c(OC)cccc(=O)c3c2C)c1	?	6.3µM*	-26%	?	25µM*
COCCCN(C(=S)Nc1cc(Cl)cc(Cl)c1)C(C)c1ccncc1 (centres undefined)	-5%	?	-18%	?	-7%
COc1ccc(Nc2ncc(C(=O)N3CCN(c4ccc(F)cc4)CC3)c3ccccc23)cc1	?	?	13µM*[quencher]	5%	?
C/C(CC(=O)Nc1ccc(Cl)cc1Cl)=N\NC(N)=S	5%	21%	-16%	-7%	-10%
N#Cc1cn(CCOc2ccccc2F)c2ccccc12	?	38%	?	-14%	-8%
CCOCCCn1c(=S)[nH]c2cc3c(cc2c1=O)OCO3	5%	2.5µM*	-5%	2.5µM*	-15%
CCNC(=S)NCc1ccc(F)cc1	-9%	-23%	0%	-5%	-7%
O=C(N/N=C/c1cc(Br)ccc1O)C(=O)Nc1ccccc1OC(F)(F)C(F)F	-7%	0.79µM*	-15%	2.8µM*	-14%
CO/N=C(\C)CCN1CCCCc2nc(C)c(C)cc21	2%[11.6 µM]	2%[10 µM]	-5%[11.6 µM]	6%[10 µM]	-4%[11.5 µM]
COc1ccc(NC(=O)Nc2cccc(OCc3cc(=O)n4cccc(C)c4n3)c2)c(OC)c1	?	·	7.1µM*[quencher]	·	?
CC(/C=N/NC(=O)CSc1nc(C)cc(C)n1)=C\c1ccccc1	10%	?	-7%	2%	-7%
CCOC(=O)c1ccc(N=c2sc(C(=O)OC)cc(=O)n2Cc2ccco2)cc1	1%	?	1%	8.9µM*	4%
CC(C)Nc1nc(NNc2nc(Cl)nc(NC(C)(C)C)n2)nc(NC(C)C)n1	-1%	0.4µM*	-8%	1.8µM*	-8%
Cc1csc(Nc2nc(N)c(C(=O)Nc3cc(Cl)ccc3F)o2)n1	·	21%	·	-10%	·
CC(=O)Nc1ccc(S(=O)(=O)NCC2CCC(C(=O)N3CC(C)CC(C)C3)CC2)cc1 (centres undefined)	·	-32%	·	6%	·
O=C(NC(=S)Nc1ccccc1[N+](=O)[O-])c1ccccc1Cl	3%	4µM*	-24%	?	-13%
O=C(Nc1cc2c(cc1C(=O)c1ccccc1Cl)OCCO2)c1ccccc1	?	·	?	·	-14%
O=C(NC(=S)Nc1cccc(NC(=S)NC(=O)c2ccco2)n1)c1ccco1	?	0.089µM*	-10%	0.79µM*	-6%
CCN(CC)c1cc(C)c2cc(NC(=O)c3cccc(OC)c3OC)ccc2n1	14%	·	?	·	?
O=c1c2c(nc3c(-c4ccc(Cl)cc4)c[nH]n13)CCCC2	3%	2.2µM*	-23%	6.3µM*	?
Cc1coc2cc3oc(=O)c4c(c3cc12)CCC4	0%	3%	0%	13%	-4%
O=C(N/N=C/c1ccc(O)cc1)c1ccc(NC(=O)c2ccccc2Br)cc1	7%	-33%	?	-24%	-29%
CCOC(=O)[C@@H]1[C@H]2COc3ccccc3[C@H]2N2C(=O)N(c3ccc(Cl)cc3)C(=O)[C@@]12C	·	-20%	·	-2%	·
CCOc1ccc(Nc2ccc(N3C(=O)CCC3=O)cc2[N+](=O)[O-])cc1	-5%	-5%	?	-3%	5µM*
SMILES	Tau fibril FP	RORgamma inh	Tau fluor cs	Gal4-VP16 FLuc	Tau fibril ThT
C/C(=N\NC(=O)c1cccc2ccccc12)c1cccs1	·	-13%	·	21%	·
O=S(O)CO	·	14%	·	-1%	·
CNC(=S)N(CCc1c(C)[nH]c2ccc(Cl)cc12)Cc1cccs1	?	?	16µM*[quencher]	-3%	-12%
COC(=O)N/N=C/c1ccc(Oc2ccccc2)cc1	-10%	19%	-5%	10%	-5%
Cc1nc2nc(-c3ccccc3)cn2nc1C	-1%	10µM*	-7%	?	?
CCCC(=O)Nc1nc(C)c(-c2csc(Nc3ccccc3OC)n2)s1	20%	30%	16µM*[quencher]	-9%	13µM*
COc1ccc(-c2noc(CSc3nc4ccccc4[nH]3)n2)cc1	-4%	·	-3%	·	4%
COc1ccc2nc(C)cc(SCC(=O)N/N=C/c3cccc4ccccc34)c2c1	3%	11µM*	-17%	-25%	?
CCCCOc1ccc(C(=O)NCCc2csc3nc(-c4ccccc4F)nn23)cc1	0%	·	-22%	·	-15%
Cc1cccc(C(=O)NNc2ncnc3c2cnn3-c2ccc(C)c(Cl)c2)c1	-11%	·	2%	·	17%
CC(C)C(=O)NCCc1nc2ccccc2n1CCc1ccccc1	-4%	-22%	-1%	-2%	-2%
CCOC(=O)c1ccc(NC(=O)c2cn(-c3ccccc3)nc2-c2ccc(OC)c(OC)c2)cc1	10µM*	·	?	·	?
COc1ccc(Nc2ncc(C(=O)N3CCN(c4cccc(Cl)c4)CC3)c3ccccc23)cc1	13%	·	?	·	-15%
CCOCCc1nnc(NC(=O)C(=O)c2cc(C)n(-c3ccc(C)c(C)c3)c2C)s1	-6%	·	-5%	·	3%
CCC/C=C(\CCC)C(NS(=O)(=O)CC12CCC(CC1=O)C2(C)C)c1ccc(C(=O)OC)cc1 (centres undefined)	0%	7%	-14%	-20%	?
N#Cc1ncc(-c2ccc3c(c2)OCCOCCOCCOCCO3)nc1C#N	?	13µM*	-21%	?	20µM*
O=C(O)c1ccc(OCc2ccc(C(=O)O)o2)cc1	·	-5%	·	1%	·
COc1cccc(-c2coc3c(C)c4oc(=O)c(CCC(=O)O)c(C)c4cc23)c1	9%	8%	2%	-18%	-12%
CCOC(=O)CCN1C(=O)[C@@H]2[C@H]3C(=CC[C@H]2C1=O)C(=O)[C@H]1O[C@H]1[C@H]3O	?	2.2µM*	-24%[11.6 µM]	-84%[10 µM]	4µM*
CC(=O)N1CCC(=NNc2ccc(S(N)(=O)=O)cc2[N+](=O)[O-])CC1	-3%	5%	-15%	0%	?
Cc1cccc(N2CCN(S(=O)(=O)c3cc(C(=O)Nc4ccc(Oc5ccccc5)cc4)ccc3F)CC2)c1C	28µM*	·	-17%	·	0%
CCn1c2ccccc2c2nc3cc(S(=O)(=O)N4CCOCC4)ccc3nc21	32µM*	8%	-27%	-28%	25µM*
COCCn1c(C)cc(C(=O)COC(=O)c2ccc[nH]c2=O)c1C	1%	4.5µM*	3%	3.5µM*	-1%
CCN1CCc2nc(NC(=O)c3ccccc3)sc2C1	-6%	14µM*	-4%	11µM*	-9%
CC(C)(C)c1ccc(-c2cn(-c3ccc(Br)cc3)c3[n+]2CCCS3)cc1	6%	7.1µM*	7%	7.9µM*	-6%
Cc1[nH]nc(-c2ccc(O)cc2O)c1Oc1ccccc1	18%	?	14µM*[quencher]	?	-22%
O=c1c(N=Nc2ccc(O)cc2)c(-c2ccccc2)[nH]n1-c1ccc([N+](=O)[O-])cc1	-6%	-1%	?	-2%	?
O=C(Nc1nncs1)C(Sc1ccccc1)c1ccccc1 (centres undefined)	-4%	11µM*	-19%	-24%	-6%
COc1cc(CNCc2ccncc2)cc(Br)c1OCc1ccccc1F	-2%	0%	-11%	?	-2%

From PubChem
